“And” between values parts separate entries of the source, which are not always exact repeats. Equal values may be shown once. This is part of a sample that, as a whole, favours compounds with a hit. Of some 83,000 tested, about 20% had one in any assay.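 Results are percent growth after 48 hours of single-concentration exposure. 100 means growth as in untreated cells, lower positive values show inhibition; negative values down to -100 show cell death.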 The source made the active and inactive calls.

The values below come from PubChem BioAssay (NCI).

One experiment has as its system IGROV1 ovarian. Put plainly: NCI-60 one-dose screen, 48 h (100 = growth as untreated, 0 = no growth, -100 = all killed). The settings on record: 0.25 µM. How it is done: Growth inhibition of the IGROV1 human tumor cell line is measured as a screen for anti-cancer activity. Cells are grown in 96 well plates and exposed to the test compound for 48 hours. Compounds are tested at a single concentration, which is 10^-5 M for most compounds. The reported endpoint is percent growth (GI% or GIPRCNT), where numbers from 0 - 100% represent growth inhibition, and numbers from -100% - 0 represent cell death. For example, a value of 40 represents 60% growth inhibition. A value of 0 means no net growth occurred over the course of the experiment. A value of -40 indicates 40% of cells at the beginning of the experiment died by the end of the experiment. A value of -100 means all cells are dead at the end of the experiment.
NCI-60 Human Tumor Cell Lines Screen was performed using the standard one-dose NCI protocol, which is described in more detail at https://dtp.cancer.gov/discovery_development/nci-60/default.htm.
Compounds with GIPRCNT values below 10 were considered active. Activity score was based on GIPRCNT using the following formula: […]
Score is 0 for GIPRCNT values of 100 or above, 50 for GIPRCNT values of 0, and 100 for GIPRCNT values of -100.
Turning to `CCCCCCCCCCCCCCCc1ccc(Cl)c(O)c1Cl` (tested in a mixture with another compound), the growth was 28.7% (inactive).

The experiment is the same for the next values; noted with them: 10 µM.
Turning to `CCc1ccccc1-n1c(N)c(C#N)c(-c2ccc(OC)c(OC)c2)c(C#N)c1=O`, the growth is 107% (inactive).
`Cc1[nH]c(-c2nc3ccccc3[nH]2)c(C)c1C(=O)NC(C)C1CCCCC1` (stereo not given): the growth is 90.9% (inactive).
For the compound `COc1ccc(Cl)cc1C(=O)NCCc1ccc(S(=O)(=O)NC(=O)NC2CCCCC2)cc1`, the growth is 119% (inactive) and 99.4% (inactive).
`CCCCCCCCCCCCCCCc1ccc(Cl)c(O)c1Cl` (tested in a mixture with another compound): the growth was 97.4% (inactive).

Staying with this experiment, now noted: 10 µM unless noted.
For `O=C(c1ccc(Cl)cc1)C(NCCO)c1ccc(Cl)cc1` (stereo not given), the growth was 88.5% (inactive) and 91.7% (inactive).
With `CN(C)c1ccc(/C=C(\C#N)c2ccccc2)cc1`, the growth is -39.9% (active) and 52.4% (inactive) and 43.5% (inactive).
For the compound `CN(C)c1ccc2nc3ccc(=[N+](C)C)cc-3sc2c1`, the growth is 9.73% (active) and 1.01% (active) and 43.1% (inactive).
The same measure, in the same setting: under `Nc1ccccc1SC1CC(=O)N(c2cccc3ccccc23)C1=O` (stereo not given) stands 99.1% (inactive); under `Cc1ccc(NCSc2ccc(Cl)cc2)cc1`, 103% (inactive) and 80.7% (inactive).
Turning to `COc1ccc(-c2cn[nH]c2-c2cc(OC)c(OC)c(OC)c2)cc1N`, the growth was 37.2% (inactive) and 15.6% (inactive).
Same read-out and setting: under `CC1(C)[C@@H](OC(=O)CCC(=O)O)CC[C@]2(C)[C@H]3C(=O)C=C4[C@@H]5C[C@@](C)(C(=O)O)CC[C@]5(C)CC[C@@]4(C)[C@]3(C)CC[C@@H]12` stands 105% (inactive) and -35.8% (active); under `CCN(CC)CCC(CNc1ccnc2cc(Cl)ccc12)c1ccc(OC)cc1` (stereo not given), 52.3% (inactive) and 38% (inactive).
On the same count and under the same terms, under `Cc1cccc(/C=C\C(=O)c2ccccc2)c1` stands 91.6% (inactive); under `O=C=NC(c1ccccc1)(c1ccccc1)c1ccccc1`, 105% (inactive); under `CCOC(=O)Nc1nc2ccccc2[nH]1`, 114% (inactive) and 39.3% (inactive).
In the case of `CC(=O)Nc1ccc(O)cc1`, the growth was 107% (inactive) and 114% (inactive).
As for `CC(=O)c1ccccc1O`, the growth was 102% (inactive) and 105% (inactive) and 101% (inactive).
The same measure, in the same setting: under `O=C(Nc1cccc(-n2ccc3c(NC(=O)c4ccccc4)nccc32)c1)c1ccc(Cl)c(C(F)(F)F)c1` stands 4.27% (active) and 56.4% (inactive); under `c1ccc(NCc2ccc3c(c2)OCO3)cc1`, 118% (inactive) and 102% (inactive).
Same read-out and setting: under `Oc1c(CN2CCCCC2)ccc2cccnc12` stands 46% (inactive) and 55.3% (inactive); under `Cc1ccc(S(=O)(=O)NCN2C(=O)c3ccccc3C2=O)cc1`, 107% (inactive).
Still for that read-out and setting: the value for `Cn1c(=O)c2[nH]c(CCCCCCCCc3nc4ccccc4[nH]3)nc2n(C)c1=O` was 100% (inactive) and 85.9% (inactive); that for `COc1cc2c(c(OC)c1OC)-c1ccc(OC)c(=O)cc1[C@@H](NC(C)=O)CC2` was 16.5% (inactive) and 15.3% (inactive); that for `CNC(=O)c1cc(Oc2ccc(NC(=O)Nc3ccc(Cl)c(C(F)(F)F)c3)cc2)ccn1` was -24.8% (active) and -70.7% (active).
On to `CC(C)N=c1cc2n(-c3ccc(Cl)cc3)c3ccccc3nc-2cc1Nc1ccc(Cl)cc1`, for which the growth is 30.2% (inactive) and -9.37% (active).
Same read-out and setting: under `O=C(Nc1cccc(Cl)c1)c1cc2ccccc2cc1O` stands 22.6% (inactive) and 24.2% (inactive).
On to `CCc1c(CC(=O)O)c2cc(C)ccc2n1Cc1ccc(Cl)cc1`, for which the growth is 92.3% (inactive).
Consider `Clc1nc(Oc2ccccc2)nc(-c2cn(-c3ccccc3)c3ccccc23)n1`, for which the growth is 28.3% (inactive).
Same read-out and setting: under `COc1ccc2nc(Cl)cc(C)c2c1` stands 108% (inactive) and 132% (inactive); under `Nc1cc(-c2cccc(OC(F)(F)F)c2)nc2ccc(N3CCCC3)cc12`, 23.7% (inactive) and 25.6% (inactive) and 24.4% (inactive).
As for `N#C/C(=C/c1c(O)ccc2ccccc12)C(N)=O`, the growth was 93.4% (inactive).
On the same count and under the same terms, the value for `COc1cc2c(Nc3ccc(Cl)c(Cl)c3F)ncnc2cc1OCC1C[C@@H]2CN(C)C[C@@H]2C1` (stereo not given in full) was -70.1% (active) and -9.02% (active); that for `Nc1n[nH]c(=S)n1-c1ccc(Cl)cc1` was 110% (inactive).
For `Cn1cc(-c2cc3c(Nc4ccc(CC(=O)Nc5cc(C(C)(C)C)on5)cc4)ncnc3[nH]2)cn1`, the growth is -12.2% (active) and 2.63% (active).
Take `O=C(O)C1C2C=CC(C2)C1C(=O)O` (stereo not given): the growth is 95.2% (inactive) and 25.2% (inactive) and 106% (inactive).
In the case of `O=C(Nc1ccc([N+](=O)[O-])cc1Cl)c1cc(Cl)ccc1O`, the growth was 14.4% (inactive).

Still in this experiment, the particulars now being: 100 µM.
For the compound `CCc1ccccc1-n1c(N)c(C#N)c(-c2ccc(OC)c(OC)c2)c(C#N)c1=O`, the growth is 22.2% (inactive).
Take `Cc1[nH]c(-c2nc3ccccc3[nH]2)c(C)c1C(=O)NC(C)C1CCCCC1` (stereo not given): the growth was -67.8% (active).
Take `COc1ccc(Cl)cc1C(=O)NCCc1ccc(S(=O)(=O)NC(=O)NC2CCCCC2)cc1`: the growth is 69.2% (inactive).
